Here are results for nine molecules from PubChem BioAssay (NCI).

About 83,000 compounds went through this panel and 20% of them were active in at least one assay; those are over-represented in the sample as a whole.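 Assay: single dose, 48 h. Readout: percent growth (0 = no net growth; negative = cell death). Active: <10.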 Unmarked numbers belong to inactive results. Calls of active or inactive are those of the source.

What all share (assay): NCI-60 one-dose screen, 48 h (100 = growth as untreated, 0 = no growth, -100 = all killed)
The subject of one assay is HCT-15 colon. As to conditions: 10 µM unless noted.
The subject of the next assay is HT29 colon. The conditions noted are these: 10 µM unless noted.
The next assay has as its system SNB-75 CNS. The conditions noted are these: 10 µM unless noted.
A further assay relates to SNB-19 CNS. As to conditions: 10 µM unless noted.
Another assay has as its system U251 CNS. As to conditions: 10 µM unless noted.
Another assay concerns PC-3 prostate. As to conditions: 10 µM unless noted.
Another assay has as its system UACC-62 melanoma. As to conditions: 10 µM unless noted.
Another assay relates to LOX IMVI melanoma. The conditions noted are these: 10 µM unless noted.
For a further assay, the system named is SK-MEL-28 melanoma. As to conditions: 10 µM unless noted.
For another assay, the system named is SK-MEL-2 melanoma. The conditions noted are these: 10 µM unless noted.
A further assay deals with EKVX NSCLC. The conditions noted are these: 10 µM unless noted.
Another assay has as its system SN12C renal. As to conditions: 10 µM unless noted.
The next assay relates to UO-31 renal. The conditions noted are these: 10 µM unless noted.
The subject of a further assay is TK-10 renal. The conditions noted are these: 10 µM unless noted.
Another assay relates to ACHN renal. The conditions noted are these: 10 µM unless noted.
Another assay has as its system CAKI-1 renal. As to conditions: 10 µM.
The next assay concerns CCRF-CEM leukemia. The conditions noted are these: 10 µM unless noted.
Another assay deals with MOLT-4 leukemia. As to conditions: 10 µM unless noted.
In the next assay the test system is A498 renal. As to conditions: 10 µM unless noted.
Another assay concerns SK-MEL-5 melanoma. The conditions noted are these: 10 µM unless noted.

In the case of `COC[C@]12CC[C@@H](C)[C@H](C)[C@H]1C1=CC[C@@H]3[C@@]4(C)CCCNC(C)(C)[C@@H]4CC[C@@]3(C)[C@]1(C)CC2`, the growth in the assay with HCT-15 colon was 8.12% (active); with HT29 colon it was 0.874% (active); in the assay on SNB-75 CNS it was 105%; in the assay on SNB-19 CNS it was 47.8%; in the assay with U251 CNS, -34.8% (active); with PC-3 prostate it was 18.4%. Moreover, the growth was 17.2% with UACC-62 melanoma; -87.8% (active) with LOX IMVI melanoma; -59.6% (active) with SK-MEL-28 melanoma; 58.5% in the assay with SK-MEL-2 melanoma; 57.8% with EKVX NSCLC; 23.2% in the assay on SN12C renal. Further, the growth in the assay with UO-31 renal is 60.2%; in the assay with TK-10 renal it was 61.9%; in the assay on ACHN renal, 30.7%; in the assay on CAKI-1 renal, 35%; with CCRF-CEM leukemia, 17%; with MOLT-4 leukemia, 5.72% (active).
Consider `CS(=O)c1nccc(-c2c(-c3ccc(F)c(OCCc4ccccc4)c3)nc3sccn23)n1` (stereo not drawn), for which the growth in the assay with HCT-15 colon is 65.4%; in the assay on HT29 colon, 59.9%; in the assay on SNB-75 CNS, 106%; in the assay with SNB-19 CNS, 86.6%; with U251 CNS, 106%; with PC-3 prostate, 64.6%. Besides, the growth in the assay with UACC-62 melanoma is 93.8%; with LOX IMVI melanoma it was 72.1%; in the assay with SK-MEL-28 melanoma, 87.8%; in the assay on EKVX NSCLC, 99.9%; with UO-31 renal it was 52.7%; in the assay on TK-10 renal, 105%. Further, the growth in the assay on ACHN renal is 72.8%; with CAKI-1 renal, 84.8%; with A498 renal it was 92.6%.
As for `C=CCn1c(SCC(=O)c2ccc(OC)cc2)nnc1-c1ccc(OC)cc1`, the growth in the assay on HCT-15 colon is 98.1%; in the assay on HT29 colon it was 108%; with SNB-75 CNS it was 108%; in the assay with SNB-19 CNS, 99.7%; in the assay on U251 CNS, 102%; with PC-3 prostate it was 99.6%. Further, the growth in the assay with UACC-62 melanoma is 95.4%; with LOX IMVI melanoma it was 103%; with SK-MEL-28 melanoma, 100%; with EKVX NSCLC it was 96.4%; in the assay with SN12C renal it was 97.6%; in the assay with UO-31 renal, 92.1%. In addition, the growth is 105% with TK-10 renal; 104% in the assay on ACHN renal; 88.3% with CAKI-1 renal; 107% in the assay on CCRF-CEM leukemia; 96.1% in the assay on MOLT-4 leukemia.
For the molecule `CCn1c2ccc(/C=N/NS(=O)(=O)CCN(C)C)cc2c2cc(/C=N/NS(=O)(=O)CCN(C)C)ccc21`, the growth is 108% in the assay on HCT-15 colon; 103% with HT29 colon; 107% in the assay with SNB-75 CNS; 100% with SNB-19 CNS; 99.8% in the assay with U251 CNS; 100% in the assay on PC-3 prostate. Moreover, the growth with UACC-62 melanoma is 98.6%; in the assay with LOX IMVI melanoma, 98.6%; in the assay on SK-MEL-28 melanoma, 106%; in the assay with SK-MEL-2 melanoma it was 105%; with EKVX NSCLC it was 110%; with SN12C renal it was 99.3%. The growth is 88% in the assay on UO-31 renal; 88.1% in the assay with TK-10 renal; 97% with ACHN renal; 82.1% in the assay on CAKI-1 renal; 69.8% with A498 renal; 103% in the assay on CCRF-CEM leukemia. Moreover, the growth in the assay with MOLT-4 leukemia was 103%.
On to `COc1cc2c3c(n(CCCNC4CCCCC4)c(=O)c2cc1OC)-c1cc2c(cc1C3=O)OCO2`, for which the growth was -68.7% (active) with HCT-15 colon; -69.2% (active) in the assay with HT29 colon; 80.6% with SNB-75 CNS; 2.72% (active) in the assay on SNB-19 CNS; -91.1% (active) in the assay with U251 CNS; -83.6% (active) in the assay with PC-3 prostate. Moreover, the growth in the assay on UACC-62 melanoma is 81%; in the assay with LOX IMVI melanoma, -76.7% (active); with SK-MEL-28 melanoma, 97%; in the assay on EKVX NSCLC, -65.3% (active); with SN12C renal it was -70.3% (active); in the assay on UO-31 renal it was 84.5%. For the same molecule, the growth with TK-10 renal was -95% (active); in the assay on ACHN renal, -6.15% (active); with CAKI-1 renal, 73.9%; with A498 renal, 86.2%; in the assay with CCRF-CEM leukemia, -25.3% (active).
Turning to `C#C[C@]1(O)CC[C@H]2[C@@H]3CC=C4c5sc(Nc6cc(Cl)ccn6)nc5CC[C@]4(C)[C@H]3CC[C@@]21C`, the growth is 3.75% (active) with HCT-15 colon; 21.4% in the assay on HT29 colon; -33.2% (active) in the assay on SNB-75 CNS; -1.08% (active) in the assay on SNB-19 CNS; 15.1% with U251 CNS; 7.93% (active) in the assay with PC-3 prostate. For the same molecule, the growth in the assay with SK-MEL-5 melanoma is -58.9% (active); in the assay on UACC-62 melanoma, -17% (active); with SK-MEL-28 melanoma it was -47.3% (active); in the assay with SK-MEL-2 melanoma it was -4.31% (active); in the assay with EKVX NSCLC, -1.83% (active); in the assay on SN12C renal it was 53.6%. Moreover, the growth in the assay on UO-31 renal was -51.3% (active); in the assay with ACHN renal, 32.5%; with CAKI-1 renal, -19.9% (active); with A498 renal it was -42.4% (active); in the assay on CCRF-CEM leukemia, 9.26% (active); in the assay with MOLT-4 leukemia it was 4.35% (active).
As for `O=S(=O)(Nc1ccc2c(c1)OC(F)(F)O2)c1ccc(-c2cnc(C3CC3)o2)cc1`, the growth in the assay with HCT-15 colon was 26.2%; in the assay on HT29 colon, 17.2%; in the assay with SNB-75 CNS, 19%; with SNB-19 CNS it was 47%; with U251 CNS it was 32.6%; in the assay with PC-3 prostate it was 45.3%. The growth in the assay on UACC-62 melanoma is 29.4%; in the assay on LOX IMVI melanoma, 37.7%; in the assay on SK-MEL-28 melanoma, 58.3%; with SK-MEL-2 melanoma, 41.3%; with EKVX NSCLC, 58%; with SN12C renal it was 52.8%. The growth is 56.7% in the assay on UO-31 renal; 57.1% with ACHN renal; 17.5% in the assay on CAKI-1 renal; 23.2% in the assay with A498 renal; 24.1% in the assay on CCRF-CEM leukemia; 30.3% with MOLT-4 leukemia.
Consider `COc1ccc(-c2cc(-c3cccc4ccccc34)n3c(n2)nc2ccccc23)cc1`, for which the growth was 42.8% in the assay with HCT-15 colon; 33.8% in the assay on HT29 colon; 35.5% with SNB-75 CNS; 39.9% in the assay with SNB-19 CNS; 33.1% in the assay on U251 CNS; 35.8% with PC-3 prostate. The growth in the assay with UACC-62 melanoma is 33.7%; in the assay with LOX IMVI melanoma it was 45.7%; with SK-MEL-28 melanoma it was 70.2%; in the assay on SK-MEL-2 melanoma, 79.1%; with EKVX NSCLC it was 74.9%; in the assay with SN12C renal, 36.9%. The growth with UO-31 renal is 29%; in the assay with TK-10 renal, 43%; in the assay with ACHN renal, 19.7%; in the assay on CAKI-1 renal, 21%; in the assay on A498 renal it was 41.5%; in the assay on CCRF-CEM leukemia it was 9.05% (active). The growth with MOLT-4 leukemia is 2.23% (active).
As for `Cc1cn(-c2cc(NC(=O)c3cncc(C#Cc4cnc5ccc(O[C@H]6CCOC6)nn45)c3)cc(C(F)(F)F)c2)cn1`, the growth in the assay on HCT-15 colon is 82.8%; in the assay with HT29 colon, 69%; in the assay with SNB-75 CNS, 92.9%; with SNB-19 CNS, 117%; in the assay with U251 CNS, 105%; in the assay with PC-3 prostate it was 96.5%. Also, the growth is 70.6% in the assay with UACC-62 melanoma; 62.6% in the assay with LOX IMVI melanoma; 76.3% in the assay with SK-MEL-28 melanoma; 89.9% in the assay on EKVX NSCLC; 72% in the assay on SN12C renal; 55.7% in the assay on UO-31 renal. Also, the growth was 133% with TK-10 renal; 87.7% with ACHN renal; 88.5% in the assay with CAKI-1 renal; 95.6% in the assay on CCRF-CEM leukemia; 88.9% in the assay on MOLT-4 leukemia.
